From PubChem BioAssay
Where “and” joins values, the source holds several entries; their conditions need not be identical. Equal entries are not always repeated. Calls of active or inactive are those of the source.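 Rule for the calls, unless noted: active = compounds whose cell count with miR-34 switched on is under 0.7 times the count with it off; inactive = the rest.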

What was measured:
[1] = sensitizers of A549 cells to miR-34 induction, primary screen, imaging, A549 dox-inducible miR-34, nuclei and caspase counts (AID 1347080); details: A549 miR-34 inducible, Hoechst nuclei count, 48 h; note: test concentration not given here
[2] = survival rescue of mitochondrial mutant cells in low glucose, primary screen, MELAS cybrids, Rieske KO mouse fibroblasts, CellTiter-Glo (AID 1508586;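 active = mean z-score across replicates of 1.96 or higher in either the MELAS or the Rieske mutant cell line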;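 note: test concentration not given here; z relative to plate mean and SD of compound and empty wells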)
[3] = viability rescue of complex I mutant cybrids, primary screen, cell-based, galactose medium, ATP luminescence (AID 1645843;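 active = z-score of at least 1.8 in each of two replicates, scored against plate mean and spread of sample wells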;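 note: positive z means more ATP and so rescue of galactose-driven cybrid death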); details: complex I mutant cybrid cells, 72 h, stronger effect = higher value
[4] = stronger effect = lower value, cell number ratio, induced over uninduced
[5] = measured here: relative caspase fold change +Dox/-Dox
[6] = measured here: total cells with miR-34 induction, stronger effect = lower value
[7] = measured here: total cells without miR-34 induction
[8] = MELAS cybrid survival, CellTiter-Glo 48 h, stronger effect = higher value
[9] = Rieske KO mouse fibroblast survival, CellTiter-Glo 72 h

Row | Compound | fold change [1, 4] | fold change [1, 5] | cell count [1, 6] | cell count [1, 7] | z-score [2, 8] | z-score [2, 9] | z-score [3]
1 | Cn1nc(-c2cccnc2)c2[nH]c(-c3ccc4c(c3)OCCO4)nc21 | 0.86 (inactive) | 1.08 | 5270 | 6130 | 12.6 (active) | 3.9 | 4.01 (active)
2 | CC(C)C(NC(=O)Cc1c[nH]c2ccccc12)C(=O)O (stereo unspecified) | 0.857 (inactive) | 0.806 | 8140 | 9500 | -1.19 (inactive) | -0.306 | 0.47 (inactive)
3 | NCc1ccc(-c2cccs2)cc1 | 0.89 (inactive) | 0.746 | 8580 | 9650 | -0.349 (inactive) | -0.59 | 0.51 (inactive)
4 | Cc1nn(C)cc1-c1ccnc(NCc2nc(Cc3ccccc3)no2)n1 | 0.883 (inactive) | 1.22 | 8680 | 9840 | -0.288 (inactive) | -0.167 | -0.52 (inactive)
5 | CC(C)n1cc(-c2cc(C(=O)N(C)Cc3ccncc3)c3ccc(F)cc3n2)cn1 | 0.897 (inactive) | 1.79 | 8810 | 9830 | -0.679 (inactive) | 0.655 | -0.46 (inactive)
6 | CCc1cc(CN2CCN(C)C(CCO)C2)on1 (stereo unspecified) | 0.907 (inactive) | 1.26 | 8690 | 9580 | 0.702 (inactive) | -0.294 | -0.59 (inactive)
7 | c1ccc(-c2ncc(-c3ccn[nH]3)s2)cc1 | 0.881 (inactive) | 0.808 | 8010 | 9090 | 2.65 (active) | -0.462 | -0.185 (inactive)
8 | COc1ccc(-c2oc3c(CC=C(C)C)c(OC4OC(CO)C(O)C(O)C4O)cc(O)c3c(=O)c2OC2OC(C)C(O)C(O)C2O)cc1 (stereo unspecified) | 0.929 (inactive) and 0.864 (inactive) | 1.15 and 1.26 | 9660 and 9050 | 10400 and 10500 | -0.309 (inactive) | 0.107 | 0.865 (inactive)
9 | COc1ccc2c(c1)CCN(C(=O)Nc1n[nH]c(-c3ccccc3F)n1)C2 | 0.904 (inactive) | 0.695 | 7710 | 8530 | -0.521 | 3.73 | 0.16 (inactive)
10 | COC1C=CO[C@@]2(C)Oc3c(C)c(O)c4c(O)c(c(C=NN5CCN(C6CCCC6)CC5)c(O)c4c3C2=O)NC(=O)C(C)=CC=CC(C)C(O)C(C)C(O)C(C)C(OC(C)=O)C1C (stereo partly specified) | 1.26 (inactive) and 0.937 (inactive) | 1.41 and 0.74 | 6670 and 7260 | 5310 and 7750 | -0.432 (inactive) | -0.0629 | 0.32 (inactive)
11 | CCOC(=O)C(CCc1ccccc1)NC(C)C(=O)N1C(C(=O)O)CC2CCCC21 (stereo unspecified) | 0.892 (inactive) and 0.893 (inactive) | 1.7 and 1.12 | 8500 and 7970 | 9530 and 8920 | -0.00441 (inactive) | 0.321 | 0.52 (inactive)
12 | Cc1nsc(NC(=O)N(C)Cc2cn[nH]c2-c2ccc(F)cc2)n1 | 0.916 (inactive) | 0.879 | 9230 | 10100 | 0.225 (inactive) | -0.278 | -0.49 (inactive)
13 | COc1ccc(CN2CCN(c3nccc(-c4cn(C)nc4C)n3)CC2=O)cc1 | 0.778 (inactive) | 1.57 | 4640 | 5960 | 4.51 (active) | 2.53 | -0.37 (inactive)
14 | Cc1csc(CNc2nccc(-c3cnn(-c4ccccc4)c3)n2)n1 | 0.775 (inactive) | 1.81 | 4550 | 5870 | -0.292 (inactive) | 0.283 | -0.175 (inactive)
15 | CN(CCc1ccccn1)C(=O)c1ccc2sc(N)nc2c1 | 0.88 (inactive) | 0.927 | 8380 | 9520 | 0.048 (inactive) | -0.377 | -0.435 (inactive)
16 | CCc1ccc(CNC(=O)Nc2nc(C)n(C(C)C)n2)nc1 | 0.86 (inactive) | 1.49 | 7770 | 9030 | 0.0188 (inactive) | 0.8 | -0.525 (inactive)
17 | Cc1ccc2c(-c3ncnc4scc(C)c34)cccc2n1 | 0.882 (inactive) | 1.37 | 6650 | 7540 | -0.275 (inactive) | -0.173 | 2.45 (inactive)
18 | Cc1cc(C)nc(-c2cnn(CC(=O)Nc3cnn(C)n3)c2)n1 | 0.881 (inactive) | 1.67 | 8470 | 9620 | 0.0131 (inactive) | -0.562 | -0.525 (inactive)
19 | O=C(O)c1ccc2ccccc2n1 | 0.876 (inactive) | 0.492 | 7890 | 9000 | -1.05 (inactive) | -0.692 | 0.485 (inactive)
20 | CCn1cnc(NC(=O)N(C)Cc2cccc3ncccc23)n1 | 0.944 (inactive) | 1.82 | 9300 | 9840 | -0.163 (inactive) | -0.316 | -0.465 (inactive)
21 | NS(=O)(=O)c1ccc(CCC(=O)O)cc1 | 0.881 (inactive) | 0.214 | 8780 | 9960 | 0.234 (inactive) | -0.0972 | 0.14 (inactive)
22 | Nc1nc(NCc2ccncc2)c2cn[nH]c2n1 | 0.931 (inactive) | 0.844 | 8290 | 8900 | -0.45 (inactive) | -0.366 | -0.535 (inactive)
23 | COc1ccc(N2CCN(c3ncnc4sccc34)C(C)C2=O)cc1 (stereo unspecified) | 0.791 (inactive) | 1.18 | 6180 | 7810 | -0.528 (inactive) | -0.443 | -0.505 (inactive)
